The values that follow come from PubChem BioAssay (NCATS).

Records with an inconclusive call do not appear. A call without a number means that no potency is given here. The source made the active and inactive calls. Calls come from the whole dose curve; as a rule, active = well fitted cell-killing curve with a large enough effect; inconclusive = small, poorly fitted or top-dose-only effect; inactive = flat fitted curve, though single readings scatter.
Potency is the fitted concentration of half-maximal effect.

The first experiment can be described thus: Cell Viability - LYMP2-013 (AID 970). Note: nearly all actives have a fitted effect of over 55% in size. To be noted: LYMP2-013 lymphoblastoid cells viability; series mostly up to 92.2 µM. The essentials: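 Human lymphoblastoid cells, 2500/well, were preincubated 5 hr at 37 C, then treated with compounds for 24 hr at 37 C in complete medium. Intracellular ATP was read by CellTiter-Glo luminescence; AC50 from Hill-equation fits of concentration-response data.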
For the compound `CC(O)CO` (stereo not given), the Potency entry is “inactive”.
The same measure, in the same setting: for `O=S(=O)(O)O` the value was “inactive”.
For the compound `CCCCCCCC(=O)O`, the Potency entry was “inactive”.
Same read-out and setting: the same measure for `Cc1ccccc1`: “inactive”.
Same read-out and setting: the same measure for `CC1=C2[C@@H]([C@H](C)CC[C@H]2/C=C(\C)C(=O)O)[C@H](O)C1`: “inactive”; for `CCCCC/C=C\C/C=C\CCCCCCCC(=O)O`: “inactive”.
Same read-out and setting: the same measure for `CC(C)=O`: “inactive”; for `O=C(O)CCC(=O)C(=O)O`: “inactive”; for `O=CCCCC=O`: 20 µM (active).
In the case of `CCOc1ccc2c(c1)C(C)=CC(C)(C)N2`, the Potency entry was “inactive”.
For `CCOC(C)=O`, the Potency entry is “inactive”.
The same measure, in the same setting: the same measure for `CCCCCCCC/C=C\CCCCCCCC(=O)O`: “inactive”.
As for `Nc1ccn([C@H]2CS[C@@H](CO)O2)c(=O)n1`, the Potency result is “inactive”.
As to `IC(I)I`, the Potency result is “inactive”.

The nature of another experiment: Cell Viability - LYMP2-015 (AID 971). Note: nearly all actives have a fitted effect of over 55% in size. The following applies: LYMP2-015 lymphoblastoid cell viability; series mostly up to 92.2 µM. The essentials: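 Human lymphoblastoid cells (2500/well) in complete medium were preincubated 5 hr at 37 C, then compound-treated 24 hr at 37 C. Intracellular ATP was read by CellTiter-Glo luminescence after 30 min at room temperature; AC50 came from Hill-equation concentration-response fits.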
For `CC(O)CO` (stereo not given), the Potency result was “inactive”.
Same read-out and setting: for `O=S(=O)(O)O` the value was “inactive”; for `CCCCCCCC(=O)O`, “inactive”.
With `Cc1ccccc1`, the Potency entry was “inactive”.
Still for that read-out and setting: the same measure for `CC1=C2[C@@H]([C@H](C)CC[C@H]2/C=C(\C)C(=O)O)[C@H](O)C1`: “inactive”.
Same read-out and setting: the same measure for `CCCCC/C=C\C/C=C\CCCCCCCC(=O)O`: “inactive”; for `CC(C)=O`: “inactive”; for `O=C(O)CCC(=O)C(=O)O`: “inactive”.
Still for that read-out and setting: for `O=CCCCC=O` the value was 15.8 µM (active); for `CCOc1ccc2c(c1)C(C)=CC(C)(C)N2`, “inactive”; for `CCOC(C)=O`, “inactive”.
`CCCCCCCC/C=C\CCCCCCCC(=O)O`: the Potency entry was “inactive”.
Still for that read-out and setting: for `Nc1ccn([C@H]2CS[C@@H](CO)O2)c(=O)n1` the value was “inactive”; for `IC(I)I`, “inactive”.

A further experiment can be described thus: Cell Viability - LYMP2-017 (AID 972). Note: nearly all actives have a fitted effect of over 55% in size. The following applies: LYMP2-017 lymphoblastoid cell viability; series mostly up to 92.2 µM. The essentials:
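Human lymphoblastoid cells (2500/well) were seeded in complete medium, held 5 hr at 37 C, then exposed to compounds for 24 hr at 37 C. Intracellular ATP was read by CellTiter-Glo luminescence after 30 min at room temperature, with AC50 values from Hill-equation fits.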
Regarding `CC(O)CO` (stereo not given), the Potency entry is “inactive”.
Still for that read-out and setting: the same measure for `O=S(=O)(O)O`: “inactive”; for `CCCCCCCC(=O)O`: “inactive”; for `Cc1ccccc1`: “inactive”.
On the same count and under the same terms, the same measure for `CC1=C2[C@@H]([C@H](C)CC[C@H]2/C=C(\C)C(=O)O)[C@H](O)C1`: “inactive”; for `CCCCC/C=C\C/C=C\CCCCCCCC(=O)O`: “inactive”; for `CC(C)=O`: “inactive”.
Still for that read-out and setting: the same measure for `O=C(O)CCC(=O)C(=O)O`: “inactive”; for `O=CCCCC=O`: 20 µM (active); for `CCOc1ccc2c(c1)C(C)=CC(C)(C)N2`: “inactive”.
For the compound `CCOC(C)=O`, the Potency entry is “inactive”.
The same measure, in the same setting: the same measure for `CCCCCCCC/C=C\CCCCCCCC(=O)O`: “inactive”; for `Nc1ccn([C@H]2CS[C@@H](CO)O2)c(=O)n1`: “inactive”; for `IC(I)I`: “inactive”.

A further experiment is described as follows: Cell Viability - LYMP2-021 (AID 974).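 Note: compound exposure lasts 24 hours at 37 °C; nearly all actives have a fitted effect of over 55% in size.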 The following applies: LYMP2-021 lymphoblastoid cells viability; series mostly up to 92.2 µM. The essentials:
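Human lymphoblastoid cells (2500/well) were preincubated 5 hr at 37 C, then exposed to compounds for 24 hr at 37 C in complete medium. Intracellular ATP was read by CellTiter-Glo luminescence; AC50 came from Hill-equation fits of concentration-response data.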
Take `CC(O)CO` (stereo not given): the Potency entry is “inactive”.
The same measure, in the same setting: for `O=S(=O)(O)O` the value was “inactive”.
The same measure, in the same setting: for `CCCCCCCC(=O)O` the value was “inactive”; for `Cc1ccccc1`, “inactive”; for `CC1=C2[C@@H]([C@H](C)CC[C@H]2/C=C(\C)C(=O)O)[C@H](O)C1`, “inactive”.
On the same count and under the same terms, for `CCCCC/C=C\C/C=C\CCCCCCCC(=O)O` the value was “inactive”.
Consider `CC(C)=O`, for which the Potency entry is “inactive”.
Same read-out and setting: for `O=C(O)CCC(=O)C(=O)O` the value was “inactive”.
The same measure, in the same setting: the same measure for `O=CCCCC=O`: 15.8 µM (active).
Same read-out and setting: for `CCOc1ccc2c(c1)C(C)=CC(C)(C)N2` the value was “inactive”; for `CCOC(C)=O`, “inactive”.
`CCCCCCCC/C=C\CCCCCCCC(=O)O`: the Potency entry was “inactive”.
The same measure, in the same setting: the same measure for `Nc1ccn([C@H]2CS[C@@H](CO)O2)c(=O)n1`: “inactive”.
The same measure, in the same setting: the same measure for `IC(I)I`: “inactive”.

A short description of another experiment: Cell Viability - LYMP2-023 (AID 975). Note: nearly all actives have a fitted effect of over 55% in size. The following applies: LYMP2-023 lymphoblastoid cell viability; series mostly up to 92.2 µM. The essentials:
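Human lymphoblastoid cells (2500/well) were preincubated 5 hr at 37 C, then exposed to compounds for 24 hr at 37 C in complete medium. Cellular ATP was read by CellTiter-Glo luminescence, and AC50 came from Hill-equation fits.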
For the compound `CC(O)CO` (stereo not given), the Potency result is “inactive”.
As to `O=S(=O)(O)O`, the Potency entry was “inactive”.
On the same count and under the same terms, for `CCCCCCCC(=O)O` the value was “inactive”.
Same read-out and setting: for `Cc1ccccc1` the value was “inactive”; for `CC1=C2[C@@H]([C@H](C)CC[C@H]2/C=C(\C)C(=O)O)[C@H](O)C1`, “inactive”; for `CCCCC/C=C\C/C=C\CCCCCCCC(=O)O`, “inactive”.
Consider `CC(C)=O`, for which the Potency result was “inactive”.
On the same count and under the same terms, for `O=C(O)CCC(=O)C(=O)O` the value was “inactive”.
Still for that read-out and setting: the same measure for `O=CCCCC=O`: 25.1 µM (active).
In the case of `CCOc1ccc2c(c1)C(C)=CC(C)(C)N2`, the Potency result is “inactive”.
The same measure, in the same setting: for `CCOC(C)=O` the value was “inactive”.
Same read-out and setting: the same measure for `CCCCCCCC/C=C\CCCCCCCC(=O)O`: “inactive”; for `Nc1ccn([C@H]2CS[C@@H](CO)O2)c(=O)n1`: “inactive”; for `IC(I)I`: “inactive”.

A further experiment in a line: Cell Viability - LYMP2-025 (AID 976). The following applies: LYMP2-025 lymphoblastoid cell viability; series mostly up to 92.2 µM. The essentials: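 Human lymphoblastoid LYMP2-025 cells (2500/well) were pre-incubated 5 hr at 37 C, then treated with compounds for 24 hr at 37 C in complete medium. Viability was read as intracellular ATP by CellTiter-Glo luminescence; AC50 from Hill fits.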
On to `CC(O)CO` (stereo not given), for which the Potency entry was “inactive”.
The same measure, in the same setting: the same measure for `O=S(=O)(O)O`: “inactive”; for `CCCCCCCC(=O)O`: “inactive”.
Same read-out and setting: the same measure for `CC(C)(C)NC(=O)[C@@H]1C[C@@H]2CCCC[C@@H]2CN1C[C@@H](O)[C@H](Cc1ccccc1)NC(=O)[C@H](CC(N)=O)NC(=O)c1ccc2ccccc2n1`: “inactive”.
Consider `CC1=C2[C@@H]([C@H](C)CC[C@H]2/C=C(\C)C(=O)O)[C@H](O)C1`, for which the Potency entry is “inactive”.
On the same count and under the same terms, the same measure for `CCCCC/C=C\C/C=C\CCCCCCCC(=O)O`: “inactive”; for `CC(C)=O`: “inactive”.
In the case of `O=C(O)CCC(=O)C(=O)O`, the Potency result was “inactive”.
Still for that read-out and setting: the same measure for `O=CCCCC=O`: 39.8 µM (active).
The same measure, in the same setting: the same measure for `CCOc1ccc2c(c1)C(C)=CC(C)(C)N2`: “inactive”; for `CCOC(C)=O`: “inactive”.
The same measure, in the same setting: for `CCCCCCCC/C=C\CCCCCCCC(=O)O` the value was “inactive”.
With `Nc1ccn([C@H]2CS[C@@H](CO)O2)c(=O)n1`, the Potency result is “inactive”.
In the case of `CC1=C(/C=C/C(C)=C/C=C/C(C)=C/CO)C(C)(C)CCC1`, the Potency entry is “inactive”.
Still for that read-out and setting: the same measure for `IC(I)I`: “inactive”.

The nature of the next experiment: Cell Viability - LYMP2-002 (AID 977). To be noted: LYMP2-002 lymphoblastoid cell viability, qHTS; series mostly up to 92.2 µM. The essentials: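 Luminescent ATP readout (CellTiter-Glo, 30 min room temperature) after 24 h compound exposure at 37 C of a human lymphoblastoid line, 2500 cells/well. AC50 values derived by standard Hill fitting of qHTS concentration-response data.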
In general terms: In qHTS, concentration-response curves come from the screen itself.
As for `CC(O)CO` (stereo not given), the Potency entry was “inactive”.
On the same count and under the same terms, the same measure for `O=S(=O)(O)O`: “inactive”.
Still for that read-out and setting: the same measure for `CCCCCCCC(=O)O`: “inactive”; for `Cc1ccccc1`: “inactive”; for `CC1=C2[C@@H]([C@H](C)CC[C@H]2/C=C(\C)C(=O)O)[C@H](O)C1`: “inactive”.
As for `CCCCC/C=C\C/C=C\CCCCCCCC(=O)O`, the Potency result was “inactive”.
Same read-out and setting: the same measure for `CC(C)=O`: “inactive”; for `O=C(O)CCC(=O)C(=O)O`: “inactive”.
`O=CCCCC=O`: the Potency was 31.6 µM (active).
As to `CCOc1ccc2c(c1)C(C)=CC(C)(C)N2`, the Potency entry is “inactive”.
The same measure, in the same setting: for `CCOC(C)=O` the value was “inactive”.
Consider `CCCCCCCC/C=C\CCCCCCCC(=O)O`, for which the Potency entry is “inactive”.
The same measure, in the same setting: the same measure for `Nc1ccn([C@H]2CS[C@@H](CO)O2)c(=O)n1`: “inactive”; for `CC1=C(/C=C/C(C)=C/C=C/C(C)=C/CO)C(C)(C)CCC1`: “inactive”; for `IC(I)I`: “inactive”.
